PrPC surface inh: inhibitors of human cell surface prion protein PrPC, primary screen, cell-based, TR-FRET; Major prion protein (Homo sapiens), P04156; TR-FRET read-out; inhibition, % at 13.8 µM; 370,000 compounds, 0.43% hits; AID 720596, 2013; in the data active = inhibition above about 24%; also: 0% = median of the test wells and 100% = reference compound wells
SSB-PriA inh: inhibitors of Klebsiella pneumoniae PriA binding to SSB C-terminal tail, primary screen, biochemical, AlphaScreen. inhibition, % at 33 µM. 430,000 compounds, 0.6% hits. AlphaScreen SSBct-PriA binding, biotinylated peptide; in the data active = inhibition mostly above about 37%, no sharp cut-off; inactive = mostly below about 20%;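 also: plate controls were negative control peptide for no effect and reference peptide for full effect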
PrP UTR inh: inhibition of PrP 5' UTR reporter expression; inhibition, % (concentration not given with the values); cell-based PrP 5' UTR mRNA reporter, plate reader; 340,000 compounds, 0.35% hits; in the data active = inhibition above about 52%; also: 0 = median of the neutral control wells
PfHsp40 rescue: rescue of yeast from PfHsp40 toxicity, primary screen, S. cerevisiae, ATP luminescence; 340,000 compounds, 0.68% hits; S. cerevisiae expressing PfHsp40, growth rescue; AID 504582, 2011; growth rescue, % at 12.5 µM; in the data active = growth rescue above about 28%, passing the limit was not always enough;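 also: yeast W303a lacking pdr1 and pdr3 grown in galactose medium; growth measured after three days at 30 °C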
BJeLR lethal: MLPCN primary cell-based screen for lethality selective to Ras in HRASV12 cells | 300,000 compounds, 0.17% hits | AID 1554, 2009 | inhibition, % (concentration not given with the values) | BJeLR (HRASV12) viability, CellTiter-Glo ATP luminescence, 48 h; in the data active = inhibition above about 50%
Y pestis TopoI: Yersinia pestis topoisomerase I inhibitors, primary screen, biochemical, cleavage product accumulation, plate reader, single point; activity, % at 10 µM; 360,000 compounds, 0.064% hits; Y. pestis Topo-I cleavage product accumulation; in the data active = activity above about 50%, passing the limit was not always enough
PrPC TRFRET cf: confirmation of inhibitors of cell surface human prion protein, confirmation, cell-based, TR-FRET | 1,500 compounds, 65% hits | inhibition, % at 13.8 µM | cell surface PrPC level | shares compounds with PrPC surface inh; in the data active = inhibition above about 25%
LD9 cytotox: cytotoxicity in LD9 cells, cytotoxicity control for cell surface PrPc inhibitor project, cell-based, luminescence, high throughput; shares compounds with PrPC surface inh; luminescence viability; inhibition, % at 13.8 µM; 1,500 compounds, 29% hits; AID 743201, 2013; in the data active = inhibition above about 9.5%
Numbers without * were called inactive. Shown are actives, neighbours in structure and some others; about 1.7% of the full set was active somewhere.

Results for CCOc1ccc2nc(NC(=O)c3ccco3)sc2c1 ?
PrPC surface inh: 31*; SSB-PriA inh: -10; PrP UTR inh: 14; PfHsp40 rescue: -3; BJeLR lethal: 22; Y pestis TopoI: -10; PrPC TRFRET cf: 39*; LD9 cytotox: 14*

How did COc1ccc(CC(=O)Oc2ccccc2[N+](=O)[O-])cc1 do in these assays?
PrPC surface inh: -2; SSB-PriA inh: -14; PrP UTR inh: -28; PfHsp40 rescue: -2; BJeLR lethal: -12; Y pestis TopoI: 0

How did COc1cc(OC)nc(Nc2nc(C(N)c3ccccc3Cl)cs2)n1 (stereo not given) do in these assays?
PrPC surface inh: 0; Y pestis TopoI: 29

How did CCCC(=O)N1CCN(c2ccc(NC(=O)c3ccc([N+](=O)[O-])o3)cc2)CC1 do in these assays?
PrPC surface inh: 33*; SSB-PriA inh: 7; PrP UTR inh: -31; PfHsp40 rescue: 0; BJeLR lethal: -3; Y pestis TopoI: -4; PrPC TRFRET cf: 8; LD9 cytotox: 78*

Results for O=C(Nc1nncs1)c1cc2c(s1)CCC2 ?
PrPC surface inh: 3; SSB-PriA inh: -1; PrP UTR inh: -3; PfHsp40 rescue: 0; BJeLR lethal: 12; Y pestis TopoI: 1

How did Cn1c(COc2ccccc2O)[n+](C)c2ccccc21 do in these assays?
PrPC surface inh: -6; SSB-PriA inh: -4; PrP UTR inh: 1; PfHsp40 rescue: -1; BJeLR lethal: 8; Y pestis TopoI: 1

Results for Cc1noc(C)c1CC(=O)N1CCCN(S(=O)(=O)c2cnn(C)c2)CC1 ?
SSB-PriA inh: -11

What do the screens show for `COC(=O)c1sc(NC(=S)NNC(=O)c2c(Br)c(C)nn2C)c(C(=O)OC)c1C`?
PrPC surface inh: 132*; SSB-PriA inh: 26; PrP UTR inh: -5; PfHsp40 rescue: 0; BJeLR lethal: 3; Y pestis TopoI: -2; PrPC TRFRET cf: 146*; LD9 cytotox: -3

What do the screens show for `O=C(NN=Cc1ccc[nH]1)c1sc2ccccc2c1Cl`?
SSB-PriA inh: 18

What do the screens show for `C[C@@H]1CC=C[C@H]2[C@H]1C(=O)N(Cc1ccccc1)[C@H]2c1ccc2ccccc2c1Br`?
PrPC surface inh: 42*; SSB-PriA inh: 5; PrP UTR inh: 4; PfHsp40 rescue: -1; BJeLR lethal: 5; Y pestis TopoI: 22; PrPC TRFRET cf: 50*; LD9 cytotox: -3

How did Cc1cccc(OCCCC(=O)Nc2nc3ccccc3[nH]2)c1 do in these assays?
PrPC surface inh: 29*; SSB-PriA inh: -7; PrP UTR inh: -31; PfHsp40 rescue: 1; BJeLR lethal: 1; Y pestis TopoI: 12; PrPC TRFRET cf: 25*; LD9 cytotox: -8

How did Cc1cc(C)nc(NS(=O)(=O)c2ccc(NC(=O)CSc3nc(-c4ccccc4)c(C#N)c(=O)[nH]3)cc2)n1 do in these assays?
PrPC surface inh: 50*; SSB-PriA inh: -5; PrP UTR inh: -36; PfHsp40 rescue: 2; BJeLR lethal: -2; Y pestis TopoI: -1; PrPC TRFRET cf: 72*; LD9 cytotox: -2

What do the screens show for `Cc1cc(Br)c2nc3c(c(C(=O)O)c2c1)CCCCC3`?
PrPC surface inh: 117*; SSB-PriA inh: -14; PrP UTR inh: -4; PfHsp40 rescue: -2; BJeLR lethal: -6; Y pestis TopoI: -1; PrPC TRFRET cf: 132*; LD9 cytotox: -4

What do the screens show for `Cc1nc2c(Br)cc(Br)cc2cc1O`?
PrPC surface inh: 103*; SSB-PriA inh: -8; PrP UTR inh: 8; PfHsp40 rescue: 1; BJeLR lethal: 3; Y pestis TopoI: 8; PrPC TRFRET cf: 108*; LD9 cytotox: -8

Results for Brc1ccc2nc(-c3ccc(CN4CCC5(CC4)CNc4ccccc45)cc3)c(-c3ccccc3)nc2c1 ?
PrPC surface inh: 26*; PrPC TRFRET cf: 53*; LD9 cytotox: 0

Results for CC1=NN(C(=Nc2nnc(C)s2)Nc2ccccc2)[C@H](c2cccc3ccccc23)S1 ?
SSB-PriA inh: 4

How did O=C(NC1CC1)c1ccc(N2CC[C@H](NCc3cccc(O)c3)C2)nc1 do in these assays?
SSB-PriA inh: -13

Results for COc1ccc(CN(Cc2nc3ccccc3c(=O)[nH]2)C(=O)NC2CCCCC2)cc1 ?
PrPC surface inh: 25*; SSB-PriA inh: -2; PrP UTR inh: -14; PfHsp40 rescue: -1; BJeLR lethal: 3; Y pestis TopoI: 25; PrPC TRFRET cf: -1; LD9 cytotox: -2

How did c1ccc(CCNc2nc(-c3ccccn3)nc3ccccc23)cc1 do in these assays?
PrPC surface inh: 10; SSB-PriA inh: 15; PrP UTR inh: -12; PfHsp40 rescue: 4; BJeLR lethal: 27; Y pestis TopoI: 32

How did COc1cc(CN2CCN(Cc3cccc(OC)c3OC)CC2)cc(OC)c1 do in these assays?
PrPC surface inh: 28*; SSB-PriA inh: 21; PrP UTR inh: -13; PfHsp40 rescue: 0; BJeLR lethal: -5; Y pestis TopoI: -6; PrPC TRFRET cf: -4; LD9 cytotox: 0

What do the screens show for `Cn1cc(Cl)c(-c2n[nH]c(=S)n2-c2ccccc2)n1`?
PrPC surface inh: 29*; SSB-PriA inh: -10; PrP UTR inh: -20; PfHsp40 rescue: -2; BJeLR lethal: 2; Y pestis TopoI: -3; PrPC TRFRET cf: 45*; LD9 cytotox: -3

What do the screens show for `CCCC(=O)NC(c1ccc(Cl)cc1)c1ccc2cccnc2c1O` (stereo not given)?
PrPC surface inh: 18; SSB-PriA inh: -6; PrP UTR inh: 28; PfHsp40 rescue: inconclusive; BJeLR lethal: 9; Y pestis TopoI: 2

How did Cc1sc2ncnc(SCC(=O)N3CCCC3=O)c2c1C do in these assays?
PrPC surface inh: 27*; SSB-PriA inh: -23; PrP UTR inh: -15; PfHsp40 rescue: 0; BJeLR lethal: 2; Y pestis TopoI: 12; PrPC TRFRET cf: 40*; LD9 cytotox: -3

How did FC(F)C(F)(F)Oc1cccc(Nc2nccn3c(-c4ccc5ccccc5c4)cnc23)c1 do in these assays?
PrPC surface inh: 10; Y pestis TopoI: 10

What do the screens show for `O=C(c1ccccc1)c1c[nH]c(C(=O)NNc2ccccc2)c1`?
PrPC surface inh: 27*; SSB-PriA inh: -8; PrP UTR inh: -34; PfHsp40 rescue: 1; BJeLR lethal: -7; Y pestis TopoI: 10; PrPC TRFRET cf: 24; LD9 cytotox: 7

Screening results from PubChem BioAssay.
